# According to PubChem BioAssay (NCATS):
# Values joined by “and” are separate entries in the source; they are usually repeats but may differ in a detail not shown here. Equal entries are not always repeated. A number with no mark means an inactive call. Inconclusive results are not listed. A call without a number means that no potency is given here. Active and inactive are the calls of the source. Unless noted, the rule behind the calls is not given here.
# Test system: TAB113
# Experiment: qHTS profiling for inhibitors of Plasmodium falciparum proliferation (AID 504749; active = well fitted inhibition curve with a large enough effect; note: nearly all actives have a fitted effect of over 60% in size; note: potency is the fitted concentration of half-maximal effect)
# Settings: P. falciparum in erythrocytes, SYBR Green DNA, 72 h; series mostly up to 28.7 µM
# Procedure, shortened: (§1)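 Parasite proliferation within erythrocytes, 72 h exposure. Endpoint: SYBR Green I fluorescence after overnight lysis at room temperature. Controls: 0.29 uM artemisinin, DMSO.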
row,Structure (SMILES),Potency
1,O=C(O)c1cc(O)c2c(c1)[C@H]([C@H]1c3cc(C(=O)O)cc(O)c3C(=O)c3c(O[C@@H]4OC(CO)C(O)C(O)C4O)cccc31)c1cccc(O[C@@H]3OC(CO)C(O)C(O)C3O)c1C2=O (some centres not stated),inactive
2,CC(C)CN(C[C@@H](OP(=O)(O)O)[C@H](Cc1ccccc1)NC(=O)O[C@@H]1CCOC1)S(=O)(=O)c1ccc(N)cc1,inactive
3,CCC(C)n1ncn(-c2ccc(N3CCN(c4ccc(OCC5COC(Cn6cncn6)(c6ccc(Cl)cc6Cl)O5)cc4)CC3)cc2)c1=O (configuration not stated),inactive
4,CC(C)CN(C[C@@H](O)[C@H](Cc1ccccc1)NC(=O)O[C@H]1CCOC1)S(=O)(=O)c1ccc(N)cc1,inactive

# Test system: TAB165
# Experiment: as above
# Settings: P. falciparum in erythrocytes, SYBR Green DNA, 72 h; series mostly up to 28.7 µM
# Procedure, shortened: as §1
row,Structure (SMILES),Potency
1,O=C(O)c1cc(O)c2c(c1)[C@H]([C@H]1c3cc(C(=O)O)cc(O)c3C(=O)c3c(O[C@@H]4OC(CO)C(O)C(O)C4O)cccc31)c1cccc(O[C@@H]3OC(CO)C(O)C(O)C3O)c1C2=O (some centres not stated),inactive
2,CC(C)CN(C[C@@H](OP(=O)(O)O)[C@H](Cc1ccccc1)NC(=O)O[C@@H]1CCOC1)S(=O)(=O)c1ccc(N)cc1,inactive
3,CCC(C)n1ncn(-c2ccc(N3CCN(c4ccc(OCC5COC(Cn6cncn6)(c6ccc(Cl)cc6Cl)O5)cc4)CC3)cc2)c1=O (configuration not stated),inactive
4,CC(C)CN(C[C@@H](O)[C@H](Cc1ccccc1)NC(=O)O[C@H]1CCOC1)S(=O)(=O)c1ccc(N)cc1,inactive

# Test system: W2
# Experiment: as above
# Settings: P. falciparum in erythrocytes, SYBR Green DNA, 72 h; series mostly up to 28.7 µM
# Procedure, shortened: as §1
row,Structure (SMILES),Potency
1,O=C(O)c1cc(O)c2c(c1)[C@H]([C@H]1c3cc(C(=O)O)cc(O)c3C(=O)c3c(O[C@@H]4OC(CO)C(O)C(O)C4O)cccc31)c1cccc(O[C@@H]3OC(CO)C(O)C(O)C3O)c1C2=O (some centres not stated),inactive
2,CC(C)CN(C[C@@H](OP(=O)(O)O)[C@H](Cc1ccccc1)NC(=O)O[C@@H]1CCOC1)S(=O)(=O)c1ccc(N)cc1,inactive
3,CCC(C)n1ncn(-c2ccc(N3CCN(c4ccc(OCC5COC(Cn6cncn6)(c6ccc(Cl)cc6Cl)O5)cc4)CC3)cc2)c1=O (configuration not stated),2.13 µM (active)

# Target: Nuclear receptor subfamily 1 group I member 2 (Rattus norvegicus) (UniProt Q9R1A7)
# Experiment: qHTS assay for small molecule activators of the rat pregnane X receptor (rPXR) signaling pathway (AID 651751)
# Settings: rPXR reporter cells, luciferase (One-Glo), 24 h
# Nuclear receptor subfamily 1 group I member 2 (Rattus norvegicus), sequence (Q9R1A7 whole entry, looked up): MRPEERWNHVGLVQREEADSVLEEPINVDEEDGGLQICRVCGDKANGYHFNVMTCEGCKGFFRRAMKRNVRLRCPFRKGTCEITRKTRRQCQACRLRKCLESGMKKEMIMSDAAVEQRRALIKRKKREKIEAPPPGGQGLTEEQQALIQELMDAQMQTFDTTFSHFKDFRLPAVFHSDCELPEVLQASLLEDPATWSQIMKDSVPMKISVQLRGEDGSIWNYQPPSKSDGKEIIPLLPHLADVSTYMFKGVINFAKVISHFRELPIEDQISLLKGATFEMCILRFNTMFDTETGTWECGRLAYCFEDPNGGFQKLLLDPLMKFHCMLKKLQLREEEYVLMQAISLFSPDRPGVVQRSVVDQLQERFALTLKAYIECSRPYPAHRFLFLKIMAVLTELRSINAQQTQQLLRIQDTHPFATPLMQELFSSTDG
row,Structure (SMILES),max response
1,CC12CCC(CC1=O)C2(C)C (configuration not stated),4.6% and -1.11%
2,O=C(/C=C/c1ccc(O)c(O)c1)O[C@@H](C(=O)O)[C@@H](OC(=O)/C=C/c1ccc(O)c(O)c1)C(=O)O,-5.44%
3,CCCCCCCCOC(=O)c1cc(O)c(O)c(O)c1,-0.212%
4,O=C(O)CCCCCCCCC(=O)O,-1.81%
5,O=C(Nc1ccccc1)c1ccccc1O,-1.47%
6,C[Si](C)(C)O[Si](C)(C)O[Si](C)(C)C,0.588%

# Test system: not listed separately
# Experiment: qHTS assay for small molecule activators of the human pregnane X receptor (PXR) signaling pathway (AID 720659)
# Settings: DPX-2 HepG2 CYP3A4-luciferase, 24 h; series mostly up to 92.3 µM
row,Structure (SMILES),outcome
1,CC12CCC(CC1=O)C2(C)C (configuration not stated),inactive
2,O=C(/C=C/c1ccc(O)c(O)c1)O[C@@H](C(=O)O)[C@@H](OC(=O)/C=C/c1ccc(O)c(O)c1)C(=O)O,inactive
3,CCCCCCCCOC(=O)c1cc(O)c(O)c(O)c1,inactive
4,O=C(O)CCCCCCCCC(=O)O,inactive
5,C[Si](C)(C)O[Si](C)(C)O[Si](C)(C)C,inactive
